Results from PubChem BioAssay (NCATS).
Records with an inconclusive call do not appear. A number with no mark means an inactive call. Activity calls are given as the source filed them. Calls follow the shape of the dose curve; as a rule, active = well fitted inhibition curve with a large enough effect; inconclusive = small, poorly fitted or top-dose-only effect; inactive = flat fitted curve, though single readings scatter.

Tests used:
[1] = Drug repurposing screens with cells derived from glioblastoma tumor samples (AID 1345199); settings: GBM patient neurospheres viability, ATP luminescence, 48 h; also: nearly all actives have a fitted effect of over 40% in size
Summary of the method: (§1)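 Four patient lines of CD133+ GBM neurospheres were screened at several concentrations; hits were retested in those lines plus three slower-growing GBM lines, using 48-hour treatment and ATP-based viability.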

astro = control astrocytes; test: as above; settings: viability, ATP luminescence, 48 h; series mostly up to 45.9 µM
Summary of the method: as §1

[2] = at 45.9 µM (top of the series), tumour line B
[3] = at 45.9 µM (top of the series), tumour line D
[4] = at 46 µM (top of the series), tumour line A
[5] = at 46.1 µM (top of the series), tumour line C
% is scaled to controls: 0 for no effect and ±100 for the full control effect; potency is read from the fitted curve at half-maximal effect.

In the case of `CCC(O)c1ccccc1` (stereo not given), the activity, negative = cell killing [1, 2] is reported as -1.17%, the activity, negative = cell killing [1, 3] is reported as 0.662% and the activity, negative = cell killing [1, 4] is reported as -1.63%. For the same molecule, the activity, negative = cell killing [1, 5] was 4.78% and the Potency (astro) was “inactive”.

In the case of `CN1CCc2c(c3ccccc3n2Cc2ccccc2)C1`, the activity, negative = cell killing ([1]; at 20 µM (top of the series), tumour line C) is reported as -5.19%, the activity, negative = cell killing ([1]; at 21.2 µM (top of the series), tumour line B) is reported as -12.3% and the activity, negative = cell killing ([1]; at 21.2 µM (top of the series), tumour line D) is reported as -14.4%. The Potency ([1]; tumour line A) was 5.62 µM (active) and the Potency (astro) was “inactive”.

`CN1c2c(nc(N)[nH]c2=O)NCC1CNc1ccc(C(=O)NC(CCC(=O)O)C(=O)O)cc1` (stereo not given) gave an activity, negative = cell killing [1, 2] of -12%, an activity, negative = cell killing [1, 3] of -5.57% and an activity, negative = cell killing [1, 4] of -17.5%. The activity, negative = cell killing [1, 5] was -2.53% and the Potency (astro) was “inactive”.

Work on `COc1cc2c(cc1OC)[C@@H](c1ccccc1)CN(C)CC2` yielded an activity, negative = cell killing [1, 2] of -22%, an activity, negative = cell killing [1, 3] of -9.13% and an activity, negative = cell killing [1, 5] of -17.9%. The Potency ([1]; tumour line A) was 20 µM (active) and the Potency (astro) was “inactive”.

For `CN1CCC(OC(=O)C(Oc2ccc(Cl)cc2)Oc2ccc(Cl)cc2)CC1`, the activity, negative = cell killing [1, 2] was -23.9%, the activity, negative = cell killing [1, 3] was -4.4% and the activity, negative = cell killing [1, 4] was -21%. For the same molecule, the activity, negative = cell killing [1, 5] was -21% and the Potency (astro) was “inactive”.

For `CC(=O)OCC1=C(C(=O)O)N2C(=O)[C@@H](NC(=O)Cc3ccccc3)[C@H]2SC1`, the activity, negative = cell killing [1, 2] was -6.43%, the activity, negative = cell killing [1, 3] was -15.2% and the activity, negative = cell killing [1, 4] was -28.6%. For the same molecule, the activity, negative = cell killing [1, 5] was -24% and the Potency (astro) was “inactive”.

Work on `O=C(NNCNNC(=O)c1ccncc1)c1ccncc1` yielded an activity, negative = cell killing [1, 2] of -12%, an activity, negative = cell killing [1, 3] of -9.77% and an activity, negative = cell killing [1, 4] of -25.1%. The activity, negative = cell killing [1, 5] was -23% and the Potency (astro) was “inactive”.

In the case of `NC(=S)NS(=O)(=O)c1ccc(N)cc1`, the activity, negative = cell killing [1, 2] is reported as -6.04%, the activity, negative = cell killing [1, 3] is reported as 0.448% and the activity, negative = cell killing [1, 4] is reported as -23.8%. The activity, negative = cell killing [1, 5] was -8.76% and the Potency (astro) was “inactive”.

`CCOC(=O)c1cc(-c2ccccc2)nc2ccc(C)cc12` showed an activity, negative = cell killing [1, 2] of -20.9%, an activity, negative = cell killing [1, 3] of 9.36% and an activity, negative = cell killing [1, 5] of -13.3%. For the same molecule, the Potency ([1]; tumour line A) was 12.6 µM (active) and the Potency (astro) was “inactive”.

With `NCC[C@H](O)C(=O)N[C@@H]1C[C@H](N)[C@@H](O[C@H]2O[C@H](CN)CC[C@H]2N)[C@H](O)[C@H]1O[C@H]1O[C@H](CO)[C@@H](O)[C@H](N)[C@H]1O` the activity, negative = cell killing [1, 2] was -11.6%, the activity, negative = cell killing [1, 3] was -8.34% and the activity, negative = cell killing [1, 4] was -19.6%. The activity, negative = cell killing [1, 5] was -19.9% and the Potency (astro) was “inactive”.

Work on `NC(=O)C1c2ccccc2CCc2ccccc21` yielded an activity, negative = cell killing [1, 2] of 4.21%, an activity, negative = cell killing [1, 3] of -18.6% and an activity, negative = cell killing [1, 4] of -34%. For the same molecule, the activity, negative = cell killing [1, 5] was -17.6% and the Potency (astro) was “inactive”.

`FC(F)OC(Cl)C(F)(F)F` (stereo not given) showed an activity, negative = cell killing [1, 2] of -4.99%, an activity, negative = cell killing [1, 3] of -20.2% and an activity, negative = cell killing [1, 4] of -34.3%. For the same molecule, the activity, negative = cell killing [1, 5] was -9.7% and the Potency (astro) was “inactive”.

With `C[C@@](Cc1ccc(O)c(O)c1)(NN)C(=O)O` the activity, negative = cell killing [1, 2] was -16.8%, the activity, negative = cell killing [1, 3] was -8.91% and the activity, negative = cell killing [1, 4] was -39.3%. For the same molecule, the activity, negative = cell killing [1, 5] was -14.3% and the Potency (astro) was “inactive”.

With `O=P(O)(O)CP(=O)(O)O` the activity, negative = cell killing [1, 2] was -7.32%, the activity, negative = cell killing [1, 3] was -1.92% and the activity, negative = cell killing [1, 4] was -22%. For the same molecule, the activity, negative = cell killing [1, 5] was -17.6% and the Potency (astro) was “inactive”.

Work on `C[C@H](N)C(=O)N[C@@H](C)P(=O)(O)O` yielded an activity, negative = cell killing [1, 2] of -6.14%, an activity, negative = cell killing [1, 3] of -11.2% and an activity, negative = cell killing [1, 4] of -15.6%. For the same molecule, the activity, negative = cell killing [1, 5] was -19.1% and the Potency (astro) was “inactive”.

With `CN1C(=O)C[C@@H](C(=O)N[C@@H](Cc2cnc[nH]2)C(=O)N2CCC[C@H]2C(N)=O)NC1=O` the activity, negative = cell killing [1, 2] was -7.31%, the activity, negative = cell killing [1, 3] was -5.42% and the activity, negative = cell killing [1, 4] was -26.4%. For the same molecule, the activity, negative = cell killing [1, 5] was -16.9% and the Potency (astro) was “inactive”.

`O=P(O)(O)OC[C@H](O)CO` showed an activity, negative = cell killing [1, 2] of -8.89%, an activity, negative = cell killing [1, 3] of -11.2% and an activity, negative = cell killing [1, 4] of -27.1%. The activity, negative = cell killing [1, 5] was 21.9% and the Potency (astro) was “inactive”.

In the case of `O=C(O)c1cc(N=Nc2ccc(O)c(C(=O)O)c2)ccc1O`, the activity, negative = cell killing [1, 2] is reported as -10.7%, the activity, negative = cell killing [1, 3] is reported as -13.9% and the activity, negative = cell killing [1, 4] is reported as -13.2%. For the same molecule, the activity, negative = cell killing [1, 5] was -29.5% and the Potency (astro) was “inactive”.

`CO[C@H]1C=CO[C@@]2(C)Oc3c(C)c(O)c4c(O)c(cc(O)c4c3C2=O)NC(=O)/C(C)=C\C=C/[C@H](C)[C@H](O)[C@@H](C)[C@@H](O)[C@@H](C)[C@H](OC(C)=O)[C@@H]1C` showed an activity, negative = cell killing [1, 2] of -13.5%, an activity, negative = cell killing [1, 3] of -5.36% and an activity, negative = cell killing [1, 4] of -17.1%. For the same molecule, the activity, negative = cell killing [1, 5] was -2.25% and the Potency (astro) was “inactive”.
